This note sets out measurements from PubChem BioAssay (Tox21).

Structures are written as SMILES. A number with no mark means an inactive call. Records with an inconclusive call do not appear. Active and inactive are the calls of the source. Unless noted, calls come from the whole dose curve; as a rule, active = well fitted curve in the direction sought with a large enough effect in the repeat runs; inconclusive = weak or mixed curves; inactive = no such curve, though single readings can be large; an effect the other way counts as inactive or inconclusive.

The nature of experiment [1]: qHTS assay to identify small molecule agonists of the TGF-beta/Smad signaling pathway - cell viability counter screen (AID 1346829). Note: top concentration of the series differs between compounds; nearly all actives have a fitted effect of over 45% in size. Put shortly:
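In parallel with the Smad reporter read, viability of HEK 293T cells stably carrying SBE-bla is quantified by ATP luminescence following 5 hr compound treatment.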
Background: qHTS replaces the single test concentration by a dilution series.

A short description of experiment [2]: qHTS assay to identify small molecule agonists of the TGF-beta/Smad signaling pathway (AID 1346859; active = well fitted activation curve with a large enough effect in the signal ratio in the repeat runs, not every such curve was filed as active; the % refers to the signal ratio; note: series mostly up to about 77 µM). Put shortly: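 Stable Smad binding element-beta-lactamase HEK 293T cells; 5 hr compound exposure at 37 C under 5% CO2; 2 hr room-temperature substrate step; fluorescence excited at 405 nm, collected at 460 nm and 530 nm.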
Experiment [3] in a line: Human pregnane X receptor (PXR) small molecule agonists, qHTS cell viability counter screen (AID 1346977). Note: nearly all actives have a fitted effect of over 50% in size. In short, it runs like this:
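Readout is CellTiter-Fluor fluorescence from PXR-Luc HepG2 cells. Plated cells rested 5hr, then were treated with compounds for 24hr at 37C and 5% CO2, with reagent present during the last hour.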

The nature of experiment [4]: Caspase-3/7 induction in HepG2 cells by small molecules, qHTS assay (AID 1346978). Note: nearly all actives have a fitted effect of over 15% in size. In short, it runs like this:
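Wild-type HepG2 cells, 2,000/well, settled 5 hr at 37 C and 5% CO2, then compound-treated for 17 hr; caspase-3/7 activity read by luminescent Caspase-Glo 3/7 after 30 min at room temperature.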

Experiment [5] in a line: Caspase-3/7 induction in CHO-K1 cells by small molecules, qHTS cell viability counter screen (AID 1346979). Note: nearly all actives have a fitted effect of over 35% in size. In short, it runs like this: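 To flag cytotoxic compounds, treated CHO-K1 wild-type cells were given CellTiter-Fluor at 16hr and read fluorescently after 1hr at 37C; the caspase-3/7 luminescence was measured in these same wells.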
Experiment [6] is described as follows: Caspase-3/7 induction in CHO-K1 cells by small molecules, qHTS assay (AID 1346980). Note: nearly all actives have a fitted effect of over 15% in size. In short, it runs like this:
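Wild-type CHO-K1 cells exposed to compounds for 17hr at 37 C, 5% CO2. Caspase-3/7 activity then measured by Caspase-Glo 3/7 luminescence after 30min at room temperature.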

Experiment [7] deals with Nuclear receptor subfamily 1 group I member 2 (Homo sapiens) (UniProt O75469). The experiment can be described thus: Human pregnane X receptor (PXR) small molecule agonists, qHTS assay (AID 1346982). Note: nearly all actives have a fitted effect of over 35% in size. In short, it runs like this:
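Agonist mode qHTS: PXR-Luc HepG2 cells plated 5 hr before DMSO-dissolved compounds were pinned in, cultured 24 hr at 37 C, 5% CO2; ONE-Glo luminescence readout.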

The target in experiment [8] is Cytochrome P450 2D6 (Homo sapiens) (UniProt P10635). The experiment can be described thus: Cytochrome P450 Family 2 Subfamily D Member 6 (CYP2D6) small molecule antagonists: luciferase reporter qHTS assay (AID 1671196). Note: nearly all actives have a fitted effect of over 50% in size. Note: potency is the fitted concentration of half-maximal effect. Put shortly: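 P450-Glo format: CYP2D6 converts a proluciferin substrate to luciferin in an NADPH-driven reaction lasting 1 h at room temperature. Light output, proportional to CYP2D6 activity, reflects interference by test chemicals.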
(In a reporter assay the amount or activity of a reporter protein is the signal.)

The target in experiment [9] is Cytochrome P450 2C19 (Homo sapiens) (UniProt P33261). The experiment can be described thus: Cytochrome P450 Family 2 Subfamily C Member 19 (CYP2C19) small molecule antagonists: luciferase reporter qHTS assay (AID 1671197). Note: nearly all actives have a fitted effect of over 65% in size. Note: potency is the fitted concentration of half-maximal effect. Put shortly: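 Compounds were tested on CYP2C19 activity via proluciferin conversion to luciferin. The 37C, 1 h reaction followed NADPH addition; detection reagent stopped it.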

In experiment [10] the target is Cytochrome P450 1A2 (Homo sapiens) (UniProt P05177). The experiment can be described thus: Cytochrome P450 Family 1 Subfamily A Member 2 (CYP1A2) small molecule antagonists: luciferase reporter qHTS assay (AID 1671199). Note: nearly all actives have a fitted effect of over 50% in size. Note: potency is the fitted concentration of half-maximal effect. Put shortly: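 Inhibition of CYP1A2 conversion of proluciferin to luciferin, detected by luminescence. Reaction run 1 h at room temperature with NADPH regeneration after brief compound preincubation.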

Experiment [11] concerns the target Voltage-gated inwardly rectifying potassium channel KCNH2 (Homo sapiens) (UniProt Q12809). In words: Human Ether-a-go-go-Related Gene (hERG) channel small molecule antagonists: fluorescence cell-based qHTS assay (AID 1671200).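 Note: hERG-expressing U2OS cells given a thallium stimulus after FluxOR II dye loading; series mostly up to about 77 µM; nearly all actives have a fitted effect of over 50% in size.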 In short, it runs like this: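 Measured: Tl+ flux via fluorescence (480/540 nm) in hERG-expressing U2OS cells after 1 h dye loading at room temperature.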

A short description of experiment [12]: Caspase-3/7 induction in HepG2 cells by small molecules, qHTS cell viability counter screen (AID 1346981). Note: series mostly up to about 92 µM; nearly all actives have a fitted effect of over 30% in size. In short, it runs like this: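 Steps: seed 2,000 HepG2 cells per well; incubate 5 hr at 37 C; pin-add compounds in DMSO; incubate 16 hr; add CellTiter-Fluor; after 1 hr at 37 C and 5% CO2, read fluorescence.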
For experiment [13], the target named is Cytochrome P450 2C9 (Homo sapiens) (UniProt P11712). The experiment can be described thus: Cytochrome P450 Family 2 Subfamily C Member 9 (CYP2C9) small molecule antagonists: luciferase reporter qHTS assay (AID 1671198). Note: nearly all actives have a fitted effect of over 50% in size. Note: potency is the fitted concentration of half-maximal effect. In short, it runs like this:
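P450-Glo proluciferin substrate with CYP2C9 enzyme; 10 min RT preincubation, then NADPH regeneration 1 h at 37C; luciferin detection reagent 20 min RT, luminescence in relative luminescence units.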

For experiment [14], the target named is Cytochrome P450 3A4 (Homo sapiens) (UniProt P08684). The experiment can be described thus: Cytochrome P450 Family 3 Subfamily A Member 4 (CYP3A4) small molecule antagonists: luciferase reporter qHTS assay (AID 1671201). Put shortly:
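Setup: enzyme-substrate mix, compound pin transfer, 10 min RT. Reaction: NADPH regeneration solution, 1 h RT. Readout: detection reagent stops turnover, luminescence measured after 20 min, expressed in relative luminescence units.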

Chain of Cytochrome P450 2C9 (Homo sapiens) (P11712 whole entry, looked up): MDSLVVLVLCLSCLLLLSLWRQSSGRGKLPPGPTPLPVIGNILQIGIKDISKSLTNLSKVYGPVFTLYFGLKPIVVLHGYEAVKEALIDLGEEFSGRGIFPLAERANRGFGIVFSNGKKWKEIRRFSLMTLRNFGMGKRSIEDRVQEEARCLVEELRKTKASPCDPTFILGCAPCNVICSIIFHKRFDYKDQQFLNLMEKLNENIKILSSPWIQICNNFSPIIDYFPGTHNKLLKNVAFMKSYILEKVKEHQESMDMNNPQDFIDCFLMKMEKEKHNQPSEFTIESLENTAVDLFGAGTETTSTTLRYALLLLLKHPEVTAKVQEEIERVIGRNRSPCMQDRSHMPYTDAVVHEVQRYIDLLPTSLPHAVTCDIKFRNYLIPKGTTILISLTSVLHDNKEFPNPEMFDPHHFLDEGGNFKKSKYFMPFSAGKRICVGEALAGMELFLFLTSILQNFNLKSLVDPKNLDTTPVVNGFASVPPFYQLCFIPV
Chain of Cytochrome P450 2C19 (Homo sapiens) (P33261 whole entry, looked up): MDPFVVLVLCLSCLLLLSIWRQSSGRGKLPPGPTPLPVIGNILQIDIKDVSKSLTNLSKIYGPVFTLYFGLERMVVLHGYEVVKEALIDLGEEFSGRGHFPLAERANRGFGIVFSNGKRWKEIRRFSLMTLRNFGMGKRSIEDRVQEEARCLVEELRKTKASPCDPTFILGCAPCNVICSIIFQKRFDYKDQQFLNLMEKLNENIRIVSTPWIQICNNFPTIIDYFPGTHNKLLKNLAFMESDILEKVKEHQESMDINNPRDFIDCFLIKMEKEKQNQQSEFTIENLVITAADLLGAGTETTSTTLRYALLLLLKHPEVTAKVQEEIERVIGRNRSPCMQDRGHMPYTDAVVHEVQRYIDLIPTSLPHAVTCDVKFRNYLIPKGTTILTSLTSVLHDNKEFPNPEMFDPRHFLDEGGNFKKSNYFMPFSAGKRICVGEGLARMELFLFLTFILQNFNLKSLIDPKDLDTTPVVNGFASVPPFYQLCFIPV
Chain of Nuclear receptor subfamily 1 group I member 2 (Homo sapiens) (O75469 whole entry, looked up): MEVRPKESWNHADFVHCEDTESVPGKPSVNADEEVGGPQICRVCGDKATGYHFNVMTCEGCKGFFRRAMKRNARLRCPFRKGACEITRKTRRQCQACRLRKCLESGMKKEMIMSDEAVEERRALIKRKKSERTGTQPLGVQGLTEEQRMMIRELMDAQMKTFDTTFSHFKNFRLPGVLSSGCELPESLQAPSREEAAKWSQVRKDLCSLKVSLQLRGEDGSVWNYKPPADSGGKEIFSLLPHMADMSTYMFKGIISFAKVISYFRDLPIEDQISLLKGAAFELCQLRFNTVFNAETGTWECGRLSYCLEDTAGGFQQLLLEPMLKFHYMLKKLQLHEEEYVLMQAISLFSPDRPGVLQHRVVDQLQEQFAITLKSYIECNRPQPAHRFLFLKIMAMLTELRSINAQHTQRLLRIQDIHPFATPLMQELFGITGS
Chain of Cytochrome P450 1A2 (Homo sapiens) (P05177 whole entry, looked up): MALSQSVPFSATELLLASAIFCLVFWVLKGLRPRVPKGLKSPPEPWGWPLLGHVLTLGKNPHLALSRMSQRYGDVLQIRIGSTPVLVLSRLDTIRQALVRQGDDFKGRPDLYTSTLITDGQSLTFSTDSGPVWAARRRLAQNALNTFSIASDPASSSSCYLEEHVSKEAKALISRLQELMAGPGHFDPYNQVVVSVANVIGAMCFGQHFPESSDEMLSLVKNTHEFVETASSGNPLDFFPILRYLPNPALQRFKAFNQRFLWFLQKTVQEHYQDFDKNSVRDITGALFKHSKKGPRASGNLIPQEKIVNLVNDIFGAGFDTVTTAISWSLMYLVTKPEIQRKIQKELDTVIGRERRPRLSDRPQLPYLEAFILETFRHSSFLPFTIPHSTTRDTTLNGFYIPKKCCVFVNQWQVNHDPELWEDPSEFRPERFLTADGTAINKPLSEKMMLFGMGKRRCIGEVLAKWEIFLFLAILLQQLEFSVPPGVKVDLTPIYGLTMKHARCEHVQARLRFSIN
Chain of Cytochrome P450 2D6 (Homo sapiens) (P10635 whole entry, looked up): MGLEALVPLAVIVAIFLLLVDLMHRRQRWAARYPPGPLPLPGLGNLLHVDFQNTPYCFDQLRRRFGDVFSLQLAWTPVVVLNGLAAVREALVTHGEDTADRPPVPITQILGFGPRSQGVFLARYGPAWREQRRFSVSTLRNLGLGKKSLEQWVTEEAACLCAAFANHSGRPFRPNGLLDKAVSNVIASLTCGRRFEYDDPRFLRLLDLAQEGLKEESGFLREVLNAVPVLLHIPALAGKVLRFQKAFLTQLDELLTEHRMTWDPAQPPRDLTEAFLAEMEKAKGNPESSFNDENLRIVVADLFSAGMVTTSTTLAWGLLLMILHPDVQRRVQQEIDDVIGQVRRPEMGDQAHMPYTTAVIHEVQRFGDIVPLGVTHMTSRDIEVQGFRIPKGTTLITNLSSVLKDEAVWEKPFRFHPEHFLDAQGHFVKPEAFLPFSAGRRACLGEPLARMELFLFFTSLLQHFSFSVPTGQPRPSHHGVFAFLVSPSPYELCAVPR
Chain of Cytochrome P450 3A4 (Homo sapiens) (P08684 whole entry, looked up): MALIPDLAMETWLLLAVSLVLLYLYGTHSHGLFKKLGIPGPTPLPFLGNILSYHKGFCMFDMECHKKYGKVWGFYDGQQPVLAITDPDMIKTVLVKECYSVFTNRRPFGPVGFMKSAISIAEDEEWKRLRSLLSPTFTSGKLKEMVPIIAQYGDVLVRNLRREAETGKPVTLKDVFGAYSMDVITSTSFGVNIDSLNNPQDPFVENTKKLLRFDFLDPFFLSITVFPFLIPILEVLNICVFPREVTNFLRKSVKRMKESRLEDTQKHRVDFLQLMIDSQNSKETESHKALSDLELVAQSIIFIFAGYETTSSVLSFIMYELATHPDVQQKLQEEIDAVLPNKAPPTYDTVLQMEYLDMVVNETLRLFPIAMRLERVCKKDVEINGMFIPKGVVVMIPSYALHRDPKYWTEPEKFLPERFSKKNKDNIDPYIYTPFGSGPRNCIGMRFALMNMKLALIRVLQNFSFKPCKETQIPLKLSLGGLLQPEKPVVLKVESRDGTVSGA
Chain of Voltage-gated inwardly rectifying potassium channel KCNH2 (Homo sapiens) (Q12809 whole entry, looked up): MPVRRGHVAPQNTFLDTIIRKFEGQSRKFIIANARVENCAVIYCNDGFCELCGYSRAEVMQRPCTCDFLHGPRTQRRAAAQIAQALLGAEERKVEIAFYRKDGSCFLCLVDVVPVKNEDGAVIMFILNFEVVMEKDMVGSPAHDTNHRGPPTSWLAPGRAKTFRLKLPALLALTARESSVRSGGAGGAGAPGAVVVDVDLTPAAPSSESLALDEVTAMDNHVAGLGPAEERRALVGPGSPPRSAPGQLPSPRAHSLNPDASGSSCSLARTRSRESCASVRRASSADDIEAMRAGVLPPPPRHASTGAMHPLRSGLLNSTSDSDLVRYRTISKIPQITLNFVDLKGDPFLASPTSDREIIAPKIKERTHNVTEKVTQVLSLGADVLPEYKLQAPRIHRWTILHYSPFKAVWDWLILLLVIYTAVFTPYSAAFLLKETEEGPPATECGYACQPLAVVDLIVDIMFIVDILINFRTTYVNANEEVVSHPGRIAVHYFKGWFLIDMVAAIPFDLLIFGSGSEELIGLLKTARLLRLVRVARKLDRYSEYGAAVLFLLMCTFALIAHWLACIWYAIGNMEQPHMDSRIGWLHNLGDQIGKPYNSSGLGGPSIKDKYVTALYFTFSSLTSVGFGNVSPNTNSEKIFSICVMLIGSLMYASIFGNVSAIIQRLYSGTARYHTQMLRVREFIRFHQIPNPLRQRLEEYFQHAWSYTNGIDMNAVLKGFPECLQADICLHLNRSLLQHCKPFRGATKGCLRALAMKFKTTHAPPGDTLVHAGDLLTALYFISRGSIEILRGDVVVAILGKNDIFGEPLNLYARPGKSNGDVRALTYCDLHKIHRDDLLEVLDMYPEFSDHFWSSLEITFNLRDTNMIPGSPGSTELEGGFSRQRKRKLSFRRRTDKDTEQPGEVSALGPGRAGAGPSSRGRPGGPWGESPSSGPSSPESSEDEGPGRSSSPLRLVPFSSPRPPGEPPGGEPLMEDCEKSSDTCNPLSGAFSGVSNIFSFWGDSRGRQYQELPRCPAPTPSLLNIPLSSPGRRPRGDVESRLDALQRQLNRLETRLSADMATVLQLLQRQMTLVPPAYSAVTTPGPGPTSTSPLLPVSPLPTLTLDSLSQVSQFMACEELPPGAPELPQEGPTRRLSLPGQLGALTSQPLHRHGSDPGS

For `CCCCC(C)C(=O)O` (stereo unspecified), the molecule was called inactive in [1], in experiment [2], in [4] and in experiment [6]. The Potency result in [3], in experiment [5], in experiment [7], in [8] and in [11] was “inactive” in each case. Besides, the Potency in experiment [9] and in experiment [10] was 39.9 µM (active) each time.

`CN[C@@H]1[C@@H](O)[C@@H](O[C@@H]2[C@H](O)[C@H](O[C@H]3OC(CN)=CC[C@H]3N)[C@@H](N)C[C@H]2N)OCC1(C)O` (stereo partly specified): the Potency result in [3], in [5], in experiment [12] and in experiment [11] was “inactive” throughout. Also, the call in experiment [4] and in [6] was inactive.

With `C=C(C)[C@@H]1CC[C@@H](C)C[C@@H]1O`, the result in experiment [1], in [2] and in experiment [4] was inactive. The Potency result in experiment [3], in experiment [5], in experiment [12], in experiment [7], in experiment [8] and in [9] was “inactive” throughout. The Potency result in experiment [13], in experiment [11] and in experiment [14] was “inactive” in each case. Also, the Potency in experiment [10] was 39.9 µM (active).

Turning to `COC(/C=C(\C)CCC=C(C)C)OC`, the result in experiment [1], in experiment [2], in experiment [4] and in experiment [6] was inactive. Moreover, the Potency entry in [3], in experiment [12], in experiment [7], in experiment [8], in experiment [9] and in experiment [13] was “inactive” each time. Moreover, the Potency result in [10] and in [11] was “inactive” throughout.

As to `CC(C)COC(=O)/C=C/c1ccccc1`, the molecule was classed as inactive in [1], in experiment [2] and in [4]. The Potency entry in experiment [3], in experiment [5], in [12], in experiment [7], in experiment [8] and in [14] was “inactive” in each case. Further, in experiment [10], the Potency was 28.3 µM (active).

Regarding `C[C@H](CCC(=O)O)[C@H]1CC[C@H]2[C@@H]3[C@H](O)C[C@@H]4C[C@H](O)CC[C@]4(C)[C@H]3C[C@H](O)[C@]12C`, the outcome in experiment [1], in [2], in [4] and in experiment [6] was inactive. Moreover, the Potency result in experiment [3], in [12], in [7], in [8], in experiment [13] and in experiment [10] was “inactive” each time. Also, the Potency entry in experiment [11] is “inactive”.

As to `CCCCCCCCCOCC1CO1` (stereo unspecified), the call in [1], in experiment [2], in [4] and in [6] was inactive. Besides, the Potency entry in [3], in [12] and in [11] was “inactive” throughout. The Potency was 52.2 µM (active) in experiment [9] and 82.8 µM (active) in [13].

In the case of `CCOC(=O)OCC/C(SC(=O)OCC)=C(\C)N(C=O)Cc1cnc(C)nc1N`, the outcome in experiment [1], in experiment [2], in experiment [4] and in [6] was inactive. The Potency entry in [3], in experiment [5], in experiment [7], in experiment [9], in experiment [13] and in experiment [10] was “inactive” throughout. Also, the Potency result in [11] was “inactive”. The Potency in [8] is 2.45 µM (active).

`CCCCCCCCCCCCCCCCCCN(C)C`: the result in [1], in experiment [2], in experiment [4] and in experiment [6] was inactive. In addition, the Potency entry in experiment [3], in experiment [12], in experiment [8], in experiment [9], in experiment [13] and in experiment [10] was “inactive” in each case. In addition, the Potency entry in experiment [11] and in [14] was “inactive” throughout.
